Our source for the binding signal values is PMC7862700, “An all-to-all approach to the identification of sequence-specific readers for epigenetic DNA modifications on cytosine”.

Holding throughout (assay): DAPPL (digital affinity profiling via proximity ligation, sequencing); 10 mM Tris-HCl pH 7.5, 50 mM NaCl, 1 mM DTT, 4% glycerol, room temperature, 30 min; GST-TFs on glutathione beads, 16-mer random dsDNA library, 0.1% formaldehyde crosslink after washing; high values mean tight binding
Holding throughout (settings): protein: recombinant; tags: N-terminal GST; dsDNA, one strand shown

One assay concerns the target T1, ELF3 (Homo sapiens, UniProt P78545 1-371).
T1 sequence: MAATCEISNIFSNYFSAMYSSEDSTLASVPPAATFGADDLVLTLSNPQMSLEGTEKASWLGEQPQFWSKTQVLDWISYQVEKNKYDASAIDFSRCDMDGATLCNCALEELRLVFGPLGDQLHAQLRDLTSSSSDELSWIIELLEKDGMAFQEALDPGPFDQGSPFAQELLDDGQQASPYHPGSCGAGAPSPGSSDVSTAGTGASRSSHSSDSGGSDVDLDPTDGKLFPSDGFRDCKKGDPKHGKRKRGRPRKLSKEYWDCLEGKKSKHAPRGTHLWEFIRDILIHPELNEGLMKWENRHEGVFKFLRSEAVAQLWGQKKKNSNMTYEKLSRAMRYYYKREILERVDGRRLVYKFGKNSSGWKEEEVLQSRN
An outline of the steps: (§1)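 A tag-only sample was pooled with DNA-barcoded human transcription factors that had been expressed in yeast as GST fusions and captured on glutathione beads. The pools were incubated for 30 min at room temperature with 200 nmole of a random double-stranded 16-mer DNA library in Tris/NaCl/DTT/glycerol buffer, then washed, crosslinked with 0.1% formaldehyde, proximity-ligated (BsaI/T4 ligase, 1 h, 37 °C), PCR-amplified and sequenced on an Illumina NextSeq500. Binding signal is each hexamer's read frequency for a factor divided by its frequency for the tag-only sample.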

Another assay concerns the target T2, ETV7 (Homo sapiens, UniProt Q9Y603 1-341).
T2 sequence: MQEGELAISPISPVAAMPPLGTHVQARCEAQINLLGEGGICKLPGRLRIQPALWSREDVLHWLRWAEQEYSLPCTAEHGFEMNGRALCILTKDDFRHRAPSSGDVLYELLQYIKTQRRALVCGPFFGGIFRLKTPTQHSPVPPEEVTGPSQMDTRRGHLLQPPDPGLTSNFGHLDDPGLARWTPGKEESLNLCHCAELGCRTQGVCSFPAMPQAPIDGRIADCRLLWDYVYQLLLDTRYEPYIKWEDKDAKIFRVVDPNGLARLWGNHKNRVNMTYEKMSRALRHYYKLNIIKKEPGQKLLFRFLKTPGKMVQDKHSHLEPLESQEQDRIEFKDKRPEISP
In outline: as §1

A further assay concerns the target T3, ETV2 (Homo sapiens, UniProt O00321 1-342).
T3 sequence: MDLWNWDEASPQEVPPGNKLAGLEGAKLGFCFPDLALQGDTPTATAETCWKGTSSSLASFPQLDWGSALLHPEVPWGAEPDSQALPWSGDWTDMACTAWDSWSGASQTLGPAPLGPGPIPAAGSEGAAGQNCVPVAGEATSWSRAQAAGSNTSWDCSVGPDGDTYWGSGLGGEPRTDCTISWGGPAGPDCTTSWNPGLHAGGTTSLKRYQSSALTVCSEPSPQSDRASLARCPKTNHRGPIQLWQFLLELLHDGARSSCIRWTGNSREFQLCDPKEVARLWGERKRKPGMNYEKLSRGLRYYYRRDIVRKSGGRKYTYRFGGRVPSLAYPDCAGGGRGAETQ
An outline of the steps:
as §1

The target of another assay is CRX (Homo sapiens, UniProt O43186 1-299). An outline of the steps: as §1
The next assay concerns the target T4, SPDEF (Homo sapiens, UniProt O95238 1-335).
T4 sequence: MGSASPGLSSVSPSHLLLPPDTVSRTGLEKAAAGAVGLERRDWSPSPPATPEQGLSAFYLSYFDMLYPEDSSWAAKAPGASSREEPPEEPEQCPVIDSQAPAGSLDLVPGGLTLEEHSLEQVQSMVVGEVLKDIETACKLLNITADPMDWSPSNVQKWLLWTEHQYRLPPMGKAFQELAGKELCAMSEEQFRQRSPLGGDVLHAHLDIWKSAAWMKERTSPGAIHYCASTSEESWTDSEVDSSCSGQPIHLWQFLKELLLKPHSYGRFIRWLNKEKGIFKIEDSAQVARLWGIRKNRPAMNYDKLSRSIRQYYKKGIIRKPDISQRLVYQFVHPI
An outline of the steps:
as §1

Another assay concerns the target T5, ELK4 (Homo sapiens, UniProt P28324-2 1-405).
T5 sequence: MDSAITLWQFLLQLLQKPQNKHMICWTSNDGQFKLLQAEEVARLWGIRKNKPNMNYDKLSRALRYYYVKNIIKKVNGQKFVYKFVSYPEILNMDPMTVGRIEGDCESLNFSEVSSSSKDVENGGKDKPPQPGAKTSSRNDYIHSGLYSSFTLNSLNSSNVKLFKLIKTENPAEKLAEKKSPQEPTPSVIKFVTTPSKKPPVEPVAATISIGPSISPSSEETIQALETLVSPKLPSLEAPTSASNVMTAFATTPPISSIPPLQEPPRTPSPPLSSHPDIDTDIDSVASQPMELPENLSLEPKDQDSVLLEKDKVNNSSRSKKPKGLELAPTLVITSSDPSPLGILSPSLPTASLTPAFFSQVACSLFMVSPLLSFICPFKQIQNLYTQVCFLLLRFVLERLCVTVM
An outline of the steps:
as §1

Chain of CRX (O43186 whole entry): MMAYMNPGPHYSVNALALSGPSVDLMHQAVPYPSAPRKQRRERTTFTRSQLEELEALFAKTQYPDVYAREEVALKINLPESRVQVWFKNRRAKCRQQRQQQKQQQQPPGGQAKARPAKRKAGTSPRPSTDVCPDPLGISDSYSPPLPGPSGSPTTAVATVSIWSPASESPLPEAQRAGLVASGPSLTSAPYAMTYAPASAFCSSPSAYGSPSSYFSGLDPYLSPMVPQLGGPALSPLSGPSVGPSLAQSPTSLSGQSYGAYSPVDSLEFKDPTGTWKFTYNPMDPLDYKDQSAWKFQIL

For ATAGCG, in the assay with ELF3, the binding signal was 1.11 fold enrichment (6-mer frequency, TF over GST control).
In the case of AGTGAC, the binding signal in the assay with ETV7 is 1.03 fold enrichment (6-mer frequency, TF over GST control).
Consider GGTTAT, for which the binding signal with ETV2 was 1.09 fold enrichment (6-mer frequency, TF over GST control); with CRX, 1.04 fold enrichment (6-mer frequency, TF over GST control); with SPDEF, 1.05 fold enrichment (6-mer frequency, TF over GST control); in the assay with ETV7, 1.12 fold enrichment (6-mer frequency, TF over GST control).
As for AACGGA, the binding signal with ETV2 is 1.02 fold enrichment (6-mer frequency, TF over GST control); in the assay with ELF3, 1.03 fold enrichment (6-mer frequency, TF over GST control); with SPDEF, 1.23 fold enrichment (6-mer frequency, TF over GST control); with ETV7 it was 1.01 fold enrichment (6-mer frequency, TF over GST control).
As for CTATCA, the binding signal with ELK4 was 1.06 fold enrichment (6-mer frequency, TF over GST control); in the assay with ETV2, 1.05 fold enrichment (6-mer frequency, TF over GST control); with ELF3, 1.02 fold enrichment (6-mer frequency, TF over GST control); with CRX it was 1.01 fold enrichment (6-mer frequency, TF over GST control); in the assay with SPDEF, 1.07 fold enrichment (6-mer frequency, TF over GST control); in the assay with ETV7 it was 1.06 fold enrichment (6-mer frequency, TF over GST control).
As to ACGACC, the binding signal with ELK4 is 1.14 fold enrichment (6-mer frequency, TF over GST control); in the assay with ETV2 it was 1.34 fold enrichment (6-mer frequency, TF over GST control); with ELF3 it was 1.25 fold enrichment (6-mer frequency, TF over GST control); with SPDEF, 1.2 fold enrichment (6-mer frequency, TF over GST control); with ETV7, 1.18 fold enrichment (6-mer frequency, TF over GST control).
Regarding TCATAC, the binding signal with ELK4 was 1.07 fold enrichment (6-mer frequency, TF over GST control); with ETV2, 1.15 fold enrichment (6-mer frequency, TF over GST control); with ELF3, 1.08 fold enrichment (6-mer frequency, TF over GST control); with CRX it was 1.02 fold enrichment (6-mer frequency, TF over GST control); with SPDEF it was 1.05 fold enrichment (6-mer frequency, TF over GST control); with ETV7, 1.09 fold enrichment (6-mer frequency, TF over GST control).
As for GTTGCG, the binding signal with ELK4 is 1.01 fold enrichment (6-mer frequency, TF over GST control); with ETV2, 1.03 fold enrichment (6-mer frequency, TF over GST control); with ETV7 it was 1.04 fold enrichment (6-mer frequency, TF over GST control).
Regarding ACCGCA, the binding signal with ELK4 was 1.05 fold enrichment (6-mer frequency, TF over GST control); with ETV2 it was 1.3 fold enrichment (6-mer frequency, TF over GST control); with ELF3, 1.29 fold enrichment (6-mer frequency, TF over GST control); with CRX, 1.01 fold enrichment (6-mer frequency, TF over GST control); in the assay with SPDEF, 1.13 fold enrichment (6-mer frequency, TF over GST control); in the assay with ETV7, 1.12 fold enrichment (6-mer frequency, TF over GST control).
Regarding ACGGTT, the binding signal in the assay with ETV2 is 1.16 fold enrichment (6-mer frequency, TF over GST control); in the assay with SPDEF, 1.04 fold enrichment (6-mer frequency, TF over GST control); with ETV7, 1.04 fold enrichment (6-mer frequency, TF over GST control).
GTCCTG: the binding signal with ETV2 is 1.29 fold enrichment (6-mer frequency, TF over GST control); with ELF3, 1.07 fold enrichment (6-mer frequency, TF over GST control); with SPDEF, 1.34 fold enrichment (6-mer frequency, TF over GST control); in the assay with ETV7 it was 1.26 fold enrichment (6-mer frequency, TF over GST control).
Regarding GCCTGC, the binding signal in the assay with ELK4 is 1.18 fold enrichment (6-mer frequency, TF over GST control); with ETV2, 1.15 fold enrichment (6-mer frequency, TF over GST control); in the assay with ELF3, 1.13 fold enrichment (6-mer frequency, TF over GST control); with SPDEF it was 1.02 fold enrichment (6-mer frequency, TF over GST control); in the assay with ETV7, 1.13 fold enrichment (6-mer frequency, TF over GST control).
Consider CCCCCC, for which the binding signal with ELK4 was 1.23 fold enrichment (6-mer frequency, TF over GST control); in the assay with ETV2 it was 1.26 fold enrichment (6-mer frequency, TF over GST control); with ELF3, 1.28 fold enrichment (6-mer frequency, TF over GST control); with SPDEF, 1.08 fold enrichment (6-mer frequency, TF over GST control); in the assay with ETV7, 1.13 fold enrichment (6-mer frequency, TF over GST control).
Take GCAATT: the binding signal in the assay with ELK4 is 1.01 fold enrichment (6-mer frequency, TF over GST control); with ETV2 it was 1.01 fold enrichment (6-mer frequency, TF over GST control); with ELF3, 1.17 fold enrichment (6-mer frequency, TF over GST control); with SPDEF, 1.06 fold enrichment (6-mer frequency, TF over GST control); with ETV7, 1.18 fold enrichment (6-mer frequency, TF over GST control).
GTTATA: the binding signal in the assay with ELF3 is 1.13 fold enrichment (6-mer frequency, TF over GST control); with CRX, 1.08 fold enrichment (6-mer frequency, TF over GST control); in the assay with SPDEF it was 1.03 fold enrichment (6-mer frequency, TF over GST control); with ETV7 it was 1.05 fold enrichment (6-mer frequency, TF over GST control).
With CGGATC, the binding signal was 1.03 fold enrichment (6-mer frequency, TF over GST control) with ETV2; 1.21 fold enrichment (6-mer frequency, TF over GST control) with CRX; 1.67 fold enrichment (6-mer frequency, TF over GST control) in the assay with SPDEF.
With GGTATG, the binding signal was 1.09 fold enrichment (6-mer frequency, TF over GST control) in the assay with ELK4; 1.05 fold enrichment (6-mer frequency, TF over GST control) in the assay with ETV2; 1.02 fold enrichment (6-mer frequency, TF over GST control) with SPDEF; 1.01 fold enrichment (6-mer frequency, TF over GST control) in the assay with ETV7.
ATGGCG: the binding signal is 1.03 fold enrichment (6-mer frequency, TF over GST control) with ELF3; 1.02 fold enrichment (6-mer frequency, TF over GST control) with SPDEF; 1.01 fold enrichment (6-mer frequency, TF over GST control) with ETV7.
With GTTGTA, the binding signal in the assay with ELF3 is 1.04 fold enrichment (6-mer frequency, TF over GST control); with SPDEF it was 1.04 fold enrichment (6-mer frequency, TF over GST control); with ETV7, 1.06 fold enrichment (6-mer frequency, TF over GST control).
As for AGTGCC, the binding signal with ETV2 is 1.08 fold enrichment (6-mer frequency, TF over GST control); with ETV7, 1.05 fold enrichment (6-mer frequency, TF over GST control).
In the case of ACATAG, the binding signal in the assay with ETV2 was 1.11 fold enrichment (6-mer frequency, TF over GST control); with ELF3, 1.14 fold enrichment (6-mer frequency, TF over GST control); in the assay with SPDEF, 1 fold enrichment (6-mer frequency, TF over GST control); with ETV7 it was 1.13 fold enrichment (6-mer frequency, TF over GST control).
As for TGCCGG, the binding signal in the assay with ELF3 is 1.11 fold enrichment (6-mer frequency, TF over GST control); with SPDEF it was 1.21 fold enrichment (6-mer frequency, TF over GST control).
As for CAACCG, the binding signal in the assay with ETV2 was 1.08 fold enrichment (6-mer frequency, TF over GST control); in the assay with ELF3, 1.08 fold enrichment (6-mer frequency, TF over GST control); with SPDEF, 1.15 fold enrichment (6-mer frequency, TF over GST control).
As for GTACCC, the binding signal is 1.17 fold enrichment (6-mer frequency, TF over GST control) with ELK4; 1.11 fold enrichment (6-mer frequency, TF over GST control) with ETV2; 1.17 fold enrichment (6-mer frequency, TF over GST control) with ELF3; 1.14 fold enrichment (6-mer frequency, TF over GST control) with SPDEF; 1.06 fold enrichment (6-mer frequency, TF over GST control) with ETV7.
With CACATG, the binding signal was 1.23 fold enrichment (6-mer frequency, TF over GST control) in the assay with ELK4; 1.12 fold enrichment (6-mer frequency, TF over GST control) with ETV2; 1.04 fold enrichment (6-mer frequency, TF over GST control) with ELF3; 1.03 fold enrichment (6-mer frequency, TF over GST control) in the assay with ETV7.
Consider TGTGCG, for which the binding signal with ELK4 was 1.14 fold enrichment (6-mer frequency, TF over GST control); with ETV2, 1.2 fold enrichment (6-mer frequency, TF over GST control).
CCCTGA: the binding signal was 1.1 fold enrichment (6-mer frequency, TF over GST control) with ELK4; 1.17 fold enrichment (6-mer frequency, TF over GST control) with ETV2; 1.03 fold enrichment (6-mer frequency, TF over GST control) with CRX.
